Drawing on PubChem BioAssay, this text covers z-score and composite z-score for five compounds.

Calls of active or inactive are those of the source.

Assay [1] is described as follows: optical density shifts of acrAB sulA E. coli – strain DRC41, OD650, 48 h, E. coli filamentation inducer project, primary screen (AID 1152).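 Note: E. coli MC1000 strain DRC41 lacking acrAB efflux pump and sulA.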 The conditions noted are these: higher = more signal, called active from +8 up or from −8 down.
Assay [2] is described as follows: probe aLefty1 binding on compound microarray – biochemical, small-molecule microarray, 635/667 nm fluorescence, primary screen (AID 1153).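 Note: score merges spot fluorescence with signal-to-noise ratio from the scanned slide images.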 The conditions noted are these: higher = more signal.
A short description of assay [3]: plasmodial surface anion channel blockers, osmotic lysis – cell-based, P. falciparum Indochina, OD700, 1 h, primary screen (AID 1154). The conditions noted are these: P. falciparum Indochina infected RBC osmotic lysis, higher = more signal, called active from +8 up or from −8 down.
The nature of assay [4]: plasmodial surface anion channel blockers, osmotic lysis – cell-based, P. falciparum Indochina, OD700, 2 h, primary screen (AID 1155).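 Note: lysis reports solute entry through the parasite surface anion channel PSAC.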 The following applies: P. falciparum Indochina infected erythrocytes, higher = more signal, called active from +8 up or from −8 down.
Assay [5] in a line: changes in parasitized red cell lysis, either direction – P. falciparum Indochina, OD700, 3 h, PSAC antagonist project, primary screen (AID 1156). The following applies: P. falciparum-infected erythrocytes, osmotic lysis, higher = more signal, called active from +8 up or from −8 down.
Assay [6] can be described thus: plasmodial surface anion channel blockers, osmotic lysis – cell-based, P. falciparum Indochina, OD700, 18 h, primary screen (AID 1157). The following applies: P. falciparum Indochina infected erythrocytes, osmotic lysis OD700, 18 h; higher = more signal, called active from +8 up or from −8 down.
Assay [7] can be described thus: S6 kinase pathway phospho-S6 level changes – cell-based, A549, cytoblot, luminescence, serum-stimulated, primary screen (AID 1158).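 Note: serum-stimulated A549 lung adenocarcinoma cells; signal is phosphorylated S6 detected by cytoblot immunostaining with HRP secondary.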 The following applies: 5 h, higher = more signal.
Assay [8] deals with NADPH oxidase 2 (Homo sapiens) (UniProt P04839). As to the kind of experiment: compounds shifting NOX2 Amplex Red fluorescence – cell-based, HEK293-NOX2, PMA-stimulated, NOX inhibitor project, primary screen (AID 1159). Note: test concentration not given here. The following applies: 45 min, higher = more signal, called active from +8 up or from −8 down.
Sequence of NADPH oxidase 2 (Homo sapiens) (P04839 whole entry, looked up): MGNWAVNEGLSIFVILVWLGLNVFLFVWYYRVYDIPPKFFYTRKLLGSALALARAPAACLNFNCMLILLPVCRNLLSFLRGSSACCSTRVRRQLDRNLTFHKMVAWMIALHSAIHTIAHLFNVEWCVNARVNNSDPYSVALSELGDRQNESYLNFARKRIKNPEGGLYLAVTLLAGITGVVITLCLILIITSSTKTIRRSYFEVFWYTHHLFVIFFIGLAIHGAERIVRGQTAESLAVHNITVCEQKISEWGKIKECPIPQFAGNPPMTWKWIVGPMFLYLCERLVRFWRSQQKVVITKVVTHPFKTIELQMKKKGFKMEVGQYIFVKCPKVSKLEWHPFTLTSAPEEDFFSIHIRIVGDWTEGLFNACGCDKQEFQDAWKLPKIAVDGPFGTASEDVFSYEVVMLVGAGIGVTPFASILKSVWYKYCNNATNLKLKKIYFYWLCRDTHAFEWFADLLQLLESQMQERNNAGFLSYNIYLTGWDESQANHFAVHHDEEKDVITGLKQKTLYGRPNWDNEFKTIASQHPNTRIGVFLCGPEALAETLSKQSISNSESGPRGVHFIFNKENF
For assay [9], the target named is NADPH oxidase 4 (Homo sapiens) (UniProt Q9NPH5). As to the kind of experiment: compounds shifting NOX4 Amplex Red fluorescence – cell-based, HEK293-NOX4, tetracycline-induced, NOX inhibitor project, primary screen (AID 1160). The conditions noted are these: HEK293-NOX4, Amplex Red H2O2 fluorescence, 45 min; higher = more signal, called active from +8 up or from −8 down.
Sequence of NADPH oxidase 4 (Homo sapiens) (Q9NPH5 whole entry, looked up): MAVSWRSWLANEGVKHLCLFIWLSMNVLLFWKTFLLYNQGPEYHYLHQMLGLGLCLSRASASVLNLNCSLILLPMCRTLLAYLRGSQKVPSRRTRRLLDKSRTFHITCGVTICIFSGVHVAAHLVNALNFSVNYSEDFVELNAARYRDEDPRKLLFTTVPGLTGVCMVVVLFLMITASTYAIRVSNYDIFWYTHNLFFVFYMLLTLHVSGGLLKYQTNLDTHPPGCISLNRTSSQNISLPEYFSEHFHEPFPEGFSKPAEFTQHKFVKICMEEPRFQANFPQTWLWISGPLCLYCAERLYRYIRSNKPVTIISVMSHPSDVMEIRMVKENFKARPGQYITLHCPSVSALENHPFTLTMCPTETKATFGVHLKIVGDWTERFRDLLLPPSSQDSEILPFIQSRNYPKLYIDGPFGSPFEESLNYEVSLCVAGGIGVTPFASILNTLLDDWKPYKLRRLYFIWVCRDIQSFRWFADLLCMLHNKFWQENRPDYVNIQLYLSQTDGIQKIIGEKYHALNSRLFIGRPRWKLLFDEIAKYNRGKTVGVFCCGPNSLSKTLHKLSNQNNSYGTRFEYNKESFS

Assay [10] addresses NADPH oxidase 5 (Homo sapiens) (UniProt Q96PH1). As to the kind of experiment: compounds shifting NOX5 Amplex Red fluorescence – cell-based, HEK293-NOX5, NOX inhibitor project, primary screen (AID 1161). The following applies: HEK293-NOX5, ionomycin, 45 min, higher = more signal.
A short description of assay [11]: compound effects on lung adenocarcinoma cell viability – A549, calcein-AM fluorescence, 48 h, basal, profiling panel (AID 1162). Note: test concentration not given here. The following applies: higher = more signal.
The nature of assay [12]: compound effects on differentiated 3T3-L1 adipocyte viability – cell-based, 3T3-L1 adipocytes, calcein-AM fluorescence, 48 h, basal, profiling panel (AID 1163). Note: test concentration not given here. The following applies: 3T3-L1 adipocytes viability, higher = more signal.
A short description of assay [13]: compound effects on hepatocellular carcinoma cell viability – HepG2, calcein-AM fluorescence, 48 h, basal, profiling panel (AID 1164). Note: test concentration not given here. The conditions noted are these: higher = more signal.
The nature of assay [14]: compound effects on multiple myeloma cell viability – MM1S, calcein-AM fluorescence, 48 h, basal, profiling panel (AID 1165).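 Note: viability of MM1S multiple myeloma cells under basal unstimulated conditions; test concentration not given here.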 The following applies: higher = more signal.
A short description of assay [15]: calcein-AM signal in unstimulated myeloma cells – cell-based, calcein-AM fluorescence, 48 h, PK04 Diversity Set, profiling panel (AID 1166).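 Note: cells grown under basal conditions without added stimulus; test concentration not given here.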 The following applies: RPMI8226 myeloma viability, higher = more signal.
Assay [16] is described as follows: JC-1 mitochondrial signal, unstimulated HepG2 cells – cell-based, JC-1 fluorescence, 24 h, 100 nL compound, profiling panel (AID 1167). Note: test concentration not given here. The conditions noted are these: HepG2 mitochondrial potential, higher = more signal.
The nature of assay [17]: JC-1 mitochondrial signal, unstimulated adipocytes – cell-based, JC-1 fluorescence, 3T3-L1 adipocytes, 24 h, 100 nL compound, profiling panel (AID 1168). Note: test concentration not given here. The following applies: JC-1 mitochondrial fluorescence, higher = more signal, called active from +8 up or from −8 down.
Assay [18] is described as follows: JC-1 mitochondrial signal, unstimulated myeloma cells – cell-based, JC-1 fluorescence, RPMI8226, 24 h, 100 nL compound, profiling panel (AID 1169). Note: test concentration not given here. The following applies: JC-1 mitochondrial potential fluorescence, higher = more signal.
Assay [19] in a line: JC-1 mitochondrial signal, unstimulated MM1S myeloma – cell-based, JC-1 fluorescence, 24 h, 100 nL compound, profiling panel (AID 1170). Note: test concentration not given here. The following applies: MM1S mitochondrial potential, higher = more signal.
A short description of assay [20]: resazurin metabolic signal in A549 cells – cell-based, resazurin fluorescence, 24 h, PK04 Diversity Set, profiling panel (AID 1171). Note: test concentration not given here. The following applies: A549 viability, higher = more signal, called active from +8 up or from −8 down.

Sequence of NADPH oxidase 5 (Homo sapiens) (Q96PH1 whole entry, looked up): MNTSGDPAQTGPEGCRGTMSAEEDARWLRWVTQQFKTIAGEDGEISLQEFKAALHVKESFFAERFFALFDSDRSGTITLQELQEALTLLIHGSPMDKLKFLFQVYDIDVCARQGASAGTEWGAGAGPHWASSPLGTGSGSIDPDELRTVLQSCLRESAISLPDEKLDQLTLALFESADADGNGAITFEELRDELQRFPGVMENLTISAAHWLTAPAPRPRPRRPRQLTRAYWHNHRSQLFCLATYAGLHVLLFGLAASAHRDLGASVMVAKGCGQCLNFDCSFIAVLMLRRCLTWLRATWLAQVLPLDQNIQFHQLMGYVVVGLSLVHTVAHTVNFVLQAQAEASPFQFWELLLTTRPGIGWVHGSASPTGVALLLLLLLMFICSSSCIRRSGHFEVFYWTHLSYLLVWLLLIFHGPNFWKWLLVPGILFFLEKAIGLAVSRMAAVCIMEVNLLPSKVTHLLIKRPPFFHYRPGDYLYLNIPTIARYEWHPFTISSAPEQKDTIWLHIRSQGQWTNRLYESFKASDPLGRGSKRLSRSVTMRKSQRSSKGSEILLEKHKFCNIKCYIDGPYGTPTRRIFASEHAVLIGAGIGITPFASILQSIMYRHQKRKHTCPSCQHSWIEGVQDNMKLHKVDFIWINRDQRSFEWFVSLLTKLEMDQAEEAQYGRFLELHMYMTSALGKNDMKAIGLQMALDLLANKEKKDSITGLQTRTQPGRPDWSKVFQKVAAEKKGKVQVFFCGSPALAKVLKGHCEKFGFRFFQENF

On to `CC(C)N1CC=CC23O[C@@H]4C=CCCOC(=O)C4[C@H]2C(=O)N(CCO)[C@@H]3C1=O` (stereo not given in full), for which the z-score in [1] was 2.1 (inactive); in assay [3], 0.326 (inactive); in assay [4] it was 0.568 (inactive); in assay [5], 1.03 (inactive); in assay [6], 0.406 (inactive); in assay [7], 0.468. The z-score is 1.37 (inactive) in assay [8]; 0.509 (inactive) in assay [9]; 1.54 in assay [10]; -0.555 in assay [11]; -0.0175 in assay [12]; -2.03 in [13]. In addition, the z-score is 0.506 in [14]; 0.0275 in [15]; -0.333 in assay [16]; 0.5 (inactive) in assay [17]; 1 in assay [18]; 0.862 in assay [19]. The z-score in assay [20] was 1.06 (inactive). This compound had a composite z-score in assay [2] of -0.357.

As to `COc1ccc([Si](C)(C)[C@@H]2[C@@H](CC(=O)N3CCC[C@H]3CO)O[C@]3(C(=O)N(Cc4ccc(N5C(=O)c6cccc7cccc5c67)cc4)c4ccccc43)[C@H]2C)cc1`, the z-score in assay [1] was 1.13 (inactive); in assay [3] it was 5.77 (inactive); in assay [4] it was 1.71 (inactive); in [5] it was 1.06 (inactive); in assay [6] it was 0.918 (inactive); in assay [7], 0.486. The z-score in assay [8] was 3.1 (inactive); in assay [9], 1.37 (inactive); in assay [10], 4.38; in assay [11], -1.22; in assay [12], 1.43; in assay [13] it was -2.94. The z-score in [14] is -2.75; in [15], -4.35; in assay [16] it was -1.18; in assay [17], -0.209 (inactive); in assay [18], -1.01; in assay [19] it was -2.21. In addition, the z-score in assay [20] was -3.19 (inactive). For the same compound, the composite z-score in assay [2] is -0.0984.

For `COc1ccc([Si](C)(C)[C@@H]2[C@@H](CCn3cc([C@H](O)c4ccccc4)nn3)O[C@]3(C(=O)N(Cc4ccc(N5CCOC5=O)cc4)c4ccccc43)[C@H]2C)cc1`, the z-score is 1.34 (inactive) in assay [1]; 28.2 (active) in assay [3]; 17.1 (active) in assay [4]; 1.45 (inactive) in [5]; 1.63 (inactive) in [6]; 0.0719 in assay [7]. The z-score in assay [8] was 1.31 (inactive); in assay [9], 2.36 (inactive); in [10], 1.74; in assay [11], -0.0046; in assay [12], 0.417; in assay [13], 0.215. For the same compound, the z-score in assay [14] is -1.06; in assay [15] it was -1.3; in assay [16] it was 1.67; in [17] it was 0.00306 (inactive); in assay [18] it was 0.417; in [19], -0.657. Besides, in assay [20], the z-score is 0.595 (inactive). In assay [2], this compound returned a composite z-score of 0.142.

As for `O=C1NC(=O)C2C1C=CC(C(O)c1ccc3c(c1)OCO3)N2Nc1ccccn1` (stereo not given), the z-score is -0.0438 (inactive) in assay [1]; -0.113 (inactive) in assay [3]; -0.665 (inactive) in [4]; -0.752 (inactive) in assay [5]; -0.839 (inactive) in [6]; 0.883 in assay [7]. Also, the z-score in assay [8] is -1.27 (inactive); in [9] it was -3 (inactive); in assay [10] it was -1.73; in [11], 0.732; in assay [12] it was -1.11; in assay [13], 0.641. Besides, the z-score is 0.0178 in [14]; -0.12 in assay [15]; -0.465 in assay [16]; -0.0272 (inactive) in [17]; 0.115 in [18]; -0.263 in [19]. Moreover, the z-score in [20] is -1.67 (inactive). In addition, the composite z-score in assay [2] is -0.112.

On to `CO[C@H]1O[C@H](CO)[C@@H](OC(=O)Nc2ccc(Oc3ccccc3)cc2)[C@H](OC(=O)Nc2ccccc2-c2ccccc2)[C@@H]1OC(=O)Nc1ccccc1-c1ccccc1`, for which the z-score was 0.963 (inactive) in assay [1]; 0.484 (inactive) in [3]; 1.04 (inactive) in [4]; 0.228 (inactive) in assay [5]; 0.766 (inactive) in assay [6]; 0.322 in assay [7]. Moreover, the z-score in [8] is 2.06 (inactive); in assay [9], 0.707 (inactive); in assay [10] it was 0.356; in [11] it was -0.0685; in [12] it was 0.0358; in assay [13], -0.61. Besides, the z-score was -0.443 in assay [14]; -0.612 in assay [15]; 0.319 in assay [16]; 2.46 (inactive) in [17]; -1.13 in assay [18]; 0.267 in assay [19]. Further, in [20], the z-score is -0.41 (inactive). The compound further had a composite z-score in assay [2] of 0.361.
